ERK AVP inh: inhibitors of vasopressin-stimulated ERK signaling pathway; HEK293-V1b, vasopressin-stimulated pERK AlphaScreen; Potency, µM (doses to about 57.5 µM), without a hit: at the top dose activity, negative = inhibition, most hits filed as inhibitors; 0.99% of 72,000 active; AID 995; note: nearly all actives have a fitted effect of over 55% in size
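Overnight-seeded V1b-HEK293 cells in 1% FBS got compound, then vasopressin (25 nM final, 5 min, 37C), then lysis buffer. AlphaScreen detection of phospho-ERK; activity normalized to basal and full-stimulation controls.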
Tau filament bind: binders of human tau filaments | Potency, µM (top dose mostly 57.1 µM), without a hit: top-dose activity change, negative = inhibition | AID 596 | recombinant tau filaments, thioflavin S fluorescence, 15 h; filaments grown with octadecylsulfate alongside compound | 2% of 71,000 active | P10636;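 note: actives lower thioflavin S fluorescence by blocking filaments or displacing dye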
Target sequence (P10636 whole entry, looked up): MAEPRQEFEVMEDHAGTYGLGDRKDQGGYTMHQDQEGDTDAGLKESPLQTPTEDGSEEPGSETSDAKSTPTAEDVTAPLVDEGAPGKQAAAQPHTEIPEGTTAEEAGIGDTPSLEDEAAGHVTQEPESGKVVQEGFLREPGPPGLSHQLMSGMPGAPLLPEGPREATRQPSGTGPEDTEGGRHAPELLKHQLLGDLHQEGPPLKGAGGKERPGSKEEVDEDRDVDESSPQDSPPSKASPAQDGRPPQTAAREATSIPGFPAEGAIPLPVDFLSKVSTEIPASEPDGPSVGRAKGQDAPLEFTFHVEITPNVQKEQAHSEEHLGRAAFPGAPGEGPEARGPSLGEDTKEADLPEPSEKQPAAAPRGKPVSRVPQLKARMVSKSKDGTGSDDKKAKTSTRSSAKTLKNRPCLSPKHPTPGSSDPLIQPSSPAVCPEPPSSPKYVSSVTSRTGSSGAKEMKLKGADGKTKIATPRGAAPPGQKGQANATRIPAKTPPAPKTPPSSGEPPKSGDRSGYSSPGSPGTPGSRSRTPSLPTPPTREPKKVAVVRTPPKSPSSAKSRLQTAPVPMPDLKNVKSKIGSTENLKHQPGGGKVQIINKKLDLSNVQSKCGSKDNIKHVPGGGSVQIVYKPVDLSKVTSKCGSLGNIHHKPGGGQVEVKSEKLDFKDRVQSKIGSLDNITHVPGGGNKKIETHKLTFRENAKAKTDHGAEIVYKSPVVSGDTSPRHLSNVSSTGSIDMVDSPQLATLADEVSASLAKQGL
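His-tagged recombinant human tau (exons 2, 3 and 10 included), 1 uM, was induced to fibrillize by 30 uM sodium octadecylsulfate with compound present. After 15 h at 37 C, thioflavine S fluorescence (ex 450, em 510 nm) was read.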
15-hLO inh: blocks human 15-lipoxygenase activity. purified 15hLO-1, xylenol orange hydroperoxide absorbance. Potency, µM (doses to about 57.1 µM), inactives show at the highest dose activity change, negative = inhibition, usual class: inhibitors. 1.4% of 74,000 active. AID 887; note: nearly all actives have a fitted effect of over 55% in size
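Compounds were preincubated 15 min at room temperature with 40 nM purified human enzyme (25 mM Hepes pH 7.5, 0.01% Triton X-100); 50 uM arachidonic acid reacted 6 min. Fe-xylenol orange detection, 30 min, absorbance ratio 573/405 nm.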
Hsp90 Hop PPI: changes Hsp90-Hop TPR2A binding signal, up or down; AlphaScreen TPR2A-His6 binding biotin-Hsp90 C-terminal peptide; Potency, µM (doses to about 57 µM), for the others: at the highest dose activity change, negative = inhibition; 0.44% of 71,000 active; active = well fitted curve in either direction with a large enough effect; inconclusive = small, poorly fitted or top-dose-only effect, or another doubt
Luciferase inh: inhibitors of firefly luciferase | P08659 | purified firefly luciferase, luminescence, 8 min | Potency, µM (highest dose often 57.1 µM), without a hit: at the top dose activity change, negative = inhibition, most hits filed as inhibitors | 2.2% of 72,000 active | AID 411; note: nearly all actives have a fitted effect of over 40% in size
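Firefly luciferase (PKLight detection mix) with 10 uM ATP in pH 7.2 imidazole buffer (KCl, MgCl2, Tween 20, BSA). Compounds tested across a concentration series (qHTS). Luminescence read after 8 min at ambient temperature.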
Bst PK mod: modulators of Bacillus stearothermophilus pyruvate kinase. purified pyruvate kinase, luminescence ATP production; ribose 5-phosphate activator present at AC10. Potency, µM. 1.2% of 51,000 active. AID 361; in the data active = potency below about 11 µM; inconclusive = mostly about 12 µM to 25 µM;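 the screen sought inhibitors and activators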;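 note: scaled between full activation by ribose 5 phosphate and full inhibition by luteolin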
An asterisk follows results filed as active; i = inactive; ? = inconclusive; . = no result given; [ ] = dose if it differs, or a comment. Shown are actives, neighbours in structure and some others; about 6.1% of the full set was active somewhere. Unless noted, calls come from the whole dose curve; as a rule, active = well fitted curve in the direction sought with a large enough effect; inconclusive = small, poorly fitted or top-dose-only effect, or another doubt; inactive = no such curve, though single readings can be large; an effect the other way counts as inactive or inconclusive. Unless noted, % is set by controls: 0 for no effect and ±100 for the full control effect; potency is the fitted concentration of half-maximal effect.

SMILES | ERK AVP inh | Tau filament bind | 15-hLO inh | Hsp90 Hop PPI | Luciferase inh | Bst PK mod
Cc1cc(C(=O)COC(=O)C2COc3ccccc3O2)c(C)n1CC1CCCO1 (stereo not given) | 22% | -6% | -9% | -1% | 16µM* | i
Oc1ccc2ccccc2c1CN(Cc1c(O)ccc2ccccc12)C1CCCCC1 | -1%[11.5 µM] | -8%[11.4 µM] | -10%[11.4 µM] | -7%[11 µM] | -3%[11.4 µM] | .
CC1(C(=O)CSc2nc3ccccc3s2)CCC(=O)O1 (stereo not given) | . | . | . | . | 0%[25.5 µM] | 10*
C(=N\c1c(-c2ccccc2)nc2n1CCS2)/c1ccccc1 | 20µM* | ? | -26% | ? | -13% | .
Nc1ccccc1C(=O)Nc1cccc(C(=O)O)c1 | 10% | 16% | 10% | -3% | 25µM* | .
Cc1ccc(OCc2nnc(SCc3nc4ccccc4[nH]3)n2Cc2ccco2)cc1 | 32µM* | -7% | 5% | -12% | -3% | >57
COCC(=O)O | 3% | 37% | -3% | 0% | . | .
Cc1csc(SCC(=O)c2cc(C)n(Cc3cccs3)c2C)n1 | ? | 18% | -4% | 1% | 4µM* | 3.2*
Cc1ccc(-c2cc(-c3ccc4c(c3)OCO4)c(C#N)c(N)n2)o1 | 4% | 13µM* | 10µM* | -16% | -10% | >57
C[C@@]12CC(=O)[C@@H]3[C@@H](CCC4=CC(=O)CC[C@]43C)[C@@H]1CC=C2CC(=O)O | -3%[11.5 µM] | 3%[11.4 µM] | -8%[11.4 µM] | 0%[11 µM] | -2%[11.4 µM] | .
CCN(CC)CCn1c(-c2ccccc2)nc2c(NCCO)nc(C)nc21 | -2% | 12% | 0% | -6% | . | .
CS(=O)(=O)Nc1cccc(-c2ccc3ncnc(NC4CC4)c3c2)c1 | ? | 68% | 1% | 0% | -1%[2.29 µM] | .
Cc1cnc(CNc2ncncc2-c2c(C)noc2C)cn1 | 8% | -1% | -7% | -2% | -5%[2.29 µM] | .
O=c1[nH][nH]c(=S)c(=O)[nH]1 | 8%[11.5 µM] | -6%[11.4 µM] | -23%[11.4 µM] | -2%[11 µM] | 0%[11.4 µM] | .
CCN(CC)c1ccc2c(c1)oc(=O)c1c(Cl)cc(=O)oc12 | ? | i | -19% | 4% | -2% | >57
COc1ccc2c(c1)c(=O)oc1cc(OCC(=O)N3CCCC(C)C3)ccc12 (stereo not given) | 32µM* | 248% | -18% | 2% | -16% | .
CO[C@H]1C[C@@H](O[C@@H]2[C@H](C)[C@H](O[C@@H]3O[C@@H](C)C[C@@H](N(C)C)[C@@H]3O)[C@H](C)C[C@]3(CO3)C(=O)[C@H](C)[C@H](O)[C@H](C)[C@H](C)OC(=O)[C@@H]2C)O[C@@H](C)[C@H]1O | -7%[25.7 µM] | -10%[25.6 µM] | 1%[25.6 µM] | 0%[26 µM] | 2%[25.5 µM] | .
Cc1cc(/C=C\c2ccc3cc(N(C)C)ccc3[n+]2C)c(C)n1-c1ccccc1 | ? | 3.2µM* | . | ? | . | .
COc1ccc2c(c1)-c1nc(NC(=O)c3cccs3)sc1CC2 | . | . | 13µM* | . | . | .
COc1cc([C@H](O)C(=O)O)ccc1O | -3% | -1% | 13% | -1% | 2% | .
COCCn1c(=O)c(-c2ccccc2)nc2cnc(OC)nc21 | -2% | 5% | 4% | -2% | 1%[11.4 µM] | .
Cc1ccc(Nc2nc(N3CCOCC3)c3ccccc3n2)cc1 | ? | ? | ? | 3% | -6% | .
Cc1ccc(C=Nc2ccc(N(C)C)cc2)o1 | ? | ? | ? | ? | 3.2µM* | .
O=c1c(-c2ccc(Cl)cc2)nc2cncnc2n1Cc1ccc(F)cc1 | ? | ? | -2% | 2% | 2%[11.4 µM] | .
COc1ccc(/C=N/NC(=O)c2cc(-c3ccc(Cl)cc3)n[nH]2)cc1OC | . | . | -4% | . | . | .
SMILES | ERK AVP inh | Tau filament bind | 15-hLO inh | Hsp90 Hop PPI | Luciferase inh | Bst PK mod
C(=Nc1cnc2ccccc2c1)c1ccc2ccccc2n1 | -3%[11.5 µM] | 4%[11.4 µM] | 2%[11.4 µM] | 0%[11 µM] | 2%[11.4 µM] | .
CCN(CC)S(=O)(=O)c1cc(C(=O)Nc2ccccc2C(=O)O)ccc1OC | 15% | 10% | 15% | -4% | 20µM* | .
CCN1C(C)=C(C(=O)OC)C(c2ccccc2)N2C(=O)[C@](O)(C(=O)OC)C(c3ccccc3)C(C(C)=O)=C12 (stereo not given in full) | -7%[11.5 µM] | . | 1%[11.4 µM] | . | . | .
CC(=O)Nc1ccc(-c2cc3ccccc3o2)cc1 | . | . | . | . | 4µM* | ?
CC(C)CNC1=CC(=O)CC(c2ccco2)C1 (stereo not given) | -17% | -23% | 10µM* | -5% | -2% | .
O=C(Cc1cccs1)Nc1nc2c(s1)CCCC2 | -16% | -16% | -1% | -2% | -23% | >57
CCOC(=O)CC(=O)CSc1nc(-c2cccnc2)ccc1C#N | ? | 15% | -20% | 0% | -7% | i
Cc1ccccc1C(=N)c1ccccc1Cc1cccc2ccccc12 | -7%[11.5 µM] | -12%[11.4 µM] | 14%[11.4 µM] | 11%[11 µM] | 3%[11.4 µM] | .
CCOc1ccc(C2c3c(oc4ccccc4c3=O)C(=O)N2c2ccc(C)cn2)cc1OC (stereo not given) | -7% | 4µM* | -1% | -6% | 0% | .
ICCc1ccccc1 | 44% | 2% | 13µM* | ? | . | .
Nn1c(-c2ccccn2)nnc1-c1ccccn1 | 36% | -19% | 16% | ? | -7% | >57
CNCC[C@H](Oc1ccccc1C)c1ccccc1 | 7% | -10% | ? | 1% | -1% | .
COc1ccc(CC(=O)N2CC3(C)CC2CC(C)(C)C3)cc1OC (stereo not given) | 32µM* | -2%[11.4 µM] | -6%[11.4 µM] | -8%[11 µM] | 1% | .
Cc1noc(C)c1COC(=O)CCOc1ccccc1 | 3% | 19% | 11% | 7% | -4% | >57
COC(=O)CCn1nnc(-c2ccc(C(C)C)cc2)n1 | 15% | -1% | -2% | 18% | 13µM* | >57
CCCc1cc(=O)oc2cc(C)c(CN3CCCC3)c(O)c12 | -27% | 13µM* | 13µM* | -22% | 3% | >57
Cc1cc(=O)[nH]c(S/C=C/c2ccccc2)n1 | 26% | 0% | 8% | -2% | 16µM* | i
N#C/C(=C\c1ccc(O)c(O)c1)S(=O)(=O)c1ccccc1 | -7% | -1% | 4µM* | -21% | -1% | >57
O=C(CC(=O)Nc1ccccn1)Nc1ccccn1 | -18% | -1% | 0% | -3% | -2% | >57
CCNc1ncc2nc(-c3cc(F)cc(F)c3)c(=O)n(C[C@H]3CCCO3)c2n1 | 18% | 36% | 3% | -8% | 0%[11.4 µM] | .
COCCNc1nc(C)nc2c1nc(-c1ccccc1)n2CCN1CCCCC1 | -9% | 16% | ? | -3% | . | .
COc1ccc(NC(=O)N2CCCc3ccccc32)cc1 | 13% | 8% | -13% | ? | -2% | .
COC(=O)Cc1c(C)nc2nc(-c3cccnc3)[nH]n2c1=O | 2% | -1% | 1% | 2% | -10% | >57
Cc1ccc(-n2sc3ccccc3c2=O)cc1S(=O)(=O)N1CCCCC1 | 14% | -11% | 0.5µM* | -21% | 16µM* | >11

Assay outcomes (PubChem)
